# Experimental data taken from PubChem BioAssay (Tox21).
# Results filed as inconclusive are left out. Where a call stands in place of a potency, no number is given. The source made the active and inactive calls. Calls come from the whole dose curve; as a rule, active = well fitted activation curve with a large enough effect in the repeat runs; inconclusive = weak or mixed curves; inactive = flat fitted curve, though single readings scatter.
# Test: A CellTox Green Cytotoxicity Assay to monitor cytotoxicity in HEK293 cells - 24 hour (AID 1224875); note: nearly all actives have a fitted effect of over 45% in size
# Conditions: CellTox Green fluorescence; series mostly up to 76.8 µM
# Description: National Center for Advancing Translational Sciences [NCATS]
# NIH Chemical Genomics Center [NCGC]
# U.S. Environmental Protection Agency [EPA]
# National Institutes of Environmental Health Sciences [NIEHS]
# National Toxicology Program [NTP]
# Cell-based models are critical for drug discovery. Determining the natural cytotoxic effects resulting from test compounds is an essential research activity. A CellTox Green Cytotoxicity Assay to monitor cytotoxicity in real time of continues cell culture during 40 hours of the compound treatment was used to screen Tox21 10K library compounds in Hek293 cells. CellTox Green Cytotoxicity Assay is a nonlytic, homogeneous, biofluorescent method to measure cytotoxicity in cell culture after experimental manipulation. The assay system uses a proprietary asymmetric cyanine dye that is excluded from viable cells but preferentially stains the dead cell's DNA. […] Viable cells produce no appreciable increases in fluorescence. Therefore, the fluorescence signal produced by the binding interaction with dead cell DNA is proportional to cytotoxicity.
# The mixture of Hek293 cell suspension and reagents were dispensed at 600cells/6 ul/well in 1536-well tissue culture treated black solid bottom plates using a Multidrop dispenser. After the assay plates were incubated at a 37 C/5% CO2 incubator for 5 hours, 23 nL of compounds dissolved in DMSO, positive and negative controls was transferred to the assay plate by a pintool work station. The plates were incubated at 37 C for 40 hours. The fluorescence intensity were measured at 0h, 8h, 16h, 24h, 32h and 40h time points using ViewLux plate reader during compound treatment.
row,Structure (SMILES),Potency
1,CC1=C(C)S(=O)(=O)CCS1(=O)=O,inactive
2,CCC(O)OCCCOC (stereo not given),inactive
3,CC(=O)CC(=O)Nc1ccccc1,inactive
4,C#C[C@]1(O)CC[C@H]2[C@@H]3CCC4=CC(=O)CC[C@@H]4[C@H]3CC[C@@]21C,inactive
5,Cc1ccc(N(C)C)cc1,inactive
6,Nc1ccccc1[N+](=O)[O-],inactive
7,O=C(Oc1ccccc1)c1ccccc1,inactive
8,CC1=CCC2CC1C2(C)C (stereo not given),inactive
9,CN(C)CCCN,inactive
10,CC(=O)Nc1cccc(O)c1,inactive
11,CCCCC(CC)CO (stereo not given),inactive
12,CCCCCCCCCCCCCCO,inactive
13,CCCCC(CC)COC(=O)CS (stereo not given),inactive
14,OCCOCCN1CCN(C2=Nc3ccccc3Sc3ccccc32)CC1,inactive
15,C[Si](O[Si](C)(C)C)O[Si](C)(C)C,inactive
16,CC(=O)OCC(=O)[C@@]12N=C(C)O[C@@H]1C[C@H]1[C@@H]3CCC4=CC(=O)C=C[C@]4(C)[C@H]3[C@@H](O)C[C@@]12C,inactive
17,CCCCCCCCCC,inactive
18,CCc1ccc(CCOc2ccc(CC3SC(=O)NC3=O)cc2)nc1 (stereo not given),inactive
19,CCCCCCCCCCCCc1ccccc1,inactive
20,OCCOCCOCCO,inactive

row,Structure (SMILES),Potency
1,FC(F)(F)c1ccc(Cl)c(Cl)c1,inactive
2,C=C(C)C(=O)O[C@H]1C[C@@H]2CC[C@@]1(C)C2(C)C,inactive
3,C[C@H]1C[C@H]2[C@@H]3CCC4=CC(=O)C=C[C@]4(C)[C@@]3(F)[C@@H](O)C[C@]2(C)[C@@]1(O)C(=O)CO,inactive
4,O=c1[nH]c(=O)n([C@H]2CCCO2)cc1F,inactive
5,CC(=O)c1ccccc1,inactive
6,Cc1occc(=O)c1O,inactive
7,CCCCCCOCCO,inactive
8,CCCCCC(N)=O,inactive
9,COc1cc(Cc2cnc(N)nc2N)cc(OC)c1OC,inactive
10,O=S1(=O)CC=CC1,inactive
11,CC1=CC(=O)NS(=O)(=O)O1,inactive
12,ON=C1CCCCC1,inactive
13,C#CCN(C)Cc1ccccc1,inactive
14,O=C(O)CCCC[C@@H]1SC[C@@H]2NC(=O)N[C@@H]21,inactive
15,C=CCOC(=O)c1ccccc1C(=O)OCC=C,inactive
16,CCCCOC(=O)COc1ccc(Cl)cc1Cl,inactive
17,CCCCCC/C(C=O)=C\c1ccccc1,inactive
18,Cc1cccc(O)c1,inactive
19,O=C1CCC(N2C(=O)c3ccccc3C2=O)C(=O)N1 (stereo not given),inactive
20,CCc1cccc(C)c1N,inactive
